PP1 counter – counter-screen for PP5 inhibitors: inhibitors of human PP1-alpha; P62136; purified PP1alpha, OMFP fluorescence; inhibition, % at 6.7 µM; 320,000 compounds, 0.9% hits;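 active means inhibition above the mean inhibition of all tested compounds plus 3 SD, computed separately for each screening campaign, cut at about 15% in these data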
Calb FLC – affects C. albicans growth with fluconazole; C. albicans CaCi-2 (fluconazole-resistant clinical isolate) + fluconazole, Alamar Blue growth, 48 h; 300,000 compounds, 0.57% hits; growth inhibition, % (test concentration not listed);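 active means growth inhibition above about 58% in most replicates, limit read from the data, passing the limit was not always enough; inconclusive means exactly half the replicates above a set limit; inactive means most replicates below a set limit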;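 further: all wells also contain fluconazole at 8 µg/ml as a sub-toxic cotreatment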
CSC inhib – blocks cancer stem cells. inhibition, % at 7.5 µM. cancer stem cell-like cells viability, luminescence. 300,000 compounds, 1.1% hits. AID 2717; in the data active means inhibition above about 75%; inconclusive means no clear call, values can overlap the other calls; tested in HMLE shEcad cells
PP5 inh – blocks human protein phosphatase 5 activity; purified PP5c, OMFP substrate fluorescence; P53041; inhibition, % at 6.7 µM; AID 1987; 320,000 compounds, 0.18% hits;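 active means inhibition above the campaign's mean inhibition across all tested compounds plus 3 SD, cut at about 9.5% in these data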
Beta apoptosis – beta cell apoptosis inhibition. INS-1E cytokine-induced death, ATP luminescence, 48 h; percent of positive-control rescue, neutral wells zero. protection from apoptosis, % (test concentration not listed). 300,000 compounds, 0.8% hits. AID 435005;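 active means Every replicate reaches about 75%, or at least half do and their mean reaches it too, limit read from the data; inconclusive means At least half of replicates reach the limit but their mean does not; inactive means Under half of replicates reach the limit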;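 further: higher means more ATP so stronger rescue from cytokine killing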
Mdm2 MdmX PPI – inhibitors of human Mdm2/MdmX interaction; O15151+Q00987; SaOS-2 split-luciferase Mdm2/MdmX complementation, luminescence; inhibition, % at 8 µM; 330,000 compounds, 3% hits; AID 485346;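 active means inhibition of at least 50% at 8 µM in the primary screen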
Numbers stand for hits; – = inactive; ? = inconclusive; · = no result given. Sampled rows, rich in hits. Any-hit rate of the full collection: about 4.9%.

SMILES	PP1 counter	Calb FLC	CSC inhib	PP5 inh	Beta apoptosis	Mdm2 MdmX PPI
Cc1[nH]n(-c2ccccc2)c(=O)c1/C=N/NC(=O)COc1ccccc1[N+](=O)[O-]	–	–	–	–	76	–
COc1ccc(-c2cc3c(=O)n(CC(=O)NCc4cccnc4)ncn3n2)cc1	–	–	–	–	–	–
O=C(NC12CC3CC(CC(C3)C1)C2)c1ccc([N+](=O)[O-])o1	–	–	80	–	–	–
COc1ccc(CCNc2cc(N3CCN(C(=O)c4ccc(C)cc4)CC3)ccc2[N+](=O)[O-])cc1OC	–	–	–	–	90	–
CCC1=NN(C(=O)c2ccccc2O)C(O)(c2ccccc2)C1 (configuration not stated)	–	107.4	78.7	–	86.9	–
O=c1[nH]c(NNC(=S)NCc2ccccc2)nc2c1C1(CCCCC1)Cc1ccccc1-2	–	?	106	–	–	–
COCCN(CCOC)Cc1c(O)ccc2c1O/C(=C\c1ccc(C)o1)C2=O	–	–	–	–	–	–
Fc1ccc(CN(Cc2ccccc2)C(c2cccs2)c2nnnn2C2CCCCC2)cc1 (configuration not stated)	–	–	–	–	94	–
Cn1c(=O)c2c(SCC(=O)NCc3ccco3)nc(-c3ccccc3Cl)nc2n(C)c1=O	17	–	–	–	–	–
CC(=O)Nc1ccc(C2=NNC(=Nc3cccc(S(=O)(=O)N(C)C)c3)SC2)cc1	–	–	–	–	96	–
CCc1ccc(C(=O)NNc2ccc(F)cc2F)cc1	–	93	–	–	–	–
Cc1ccc(CN(C)C(=O)CN2C(=O)NC(c3ccccc3)(c3ccccc3)C2=O)c(C)c1	–	·	–	–	–	–
C[n+]1c(-c2ccccc2)sc([S-])c1-c1ccccc1	–	–	–	–	–	–
C=CCn1c(C)cc(C(=O)CSc2nnc(NCc3ccccc3)s2)c1C	–	–	–	12	–	·
Cc1ccc(N=C2SC(C(=O)Nc3ccc(OC(F)(F)F)cc3)C(N)=C2C(=O)Nc2c(C)cc(C)cc2C)cc1 (configuration not stated)	–	·	106	–	99	·
Cc1[nH]n(-c2cccc3ccccc23)c(=O)c1/C=N/NC(=O)c1cccc([N+](=O)[O-])c1	–	80	–	–	–	–
CC(C)CC1Nc2ncnc(N3CCN(c4ccccn4)CC3)c2N(Cc2ccc(Br)cc2)C1=O (configuration not stated)	17	–	–	–	·	–
O=C(CCc1ccccc1)c1ccc2c(c1)OCCCO2	–	–	–	–	–	–
COc1ccc2sc(-c3ccc(N(C)C)cc3)c(C#CC(C)(C)O)c2c1	–	·	–	–	–	–
CN1CCN(C(=S)c2cn(Cc3ccc(F)cc3)c3ccccc23)CC1	–	121	–	–	–	–
Cc1ccc(NNC(=O)c2cc(C)on2)c(C)c1	–	–	–	–	–	–
Cc1[nH]n2c(=O)cc(C(C)C)nc2c1-c1ccccc1	–	–	–	–	–	–
Cc1ccc(C(=O)Nc2ccccc2C(=O)O)cc1S(=O)(=O)Nc1ccc(Br)cc1	16	–	–	–	–	–
COc1ccc(C(C[N+](=O)[O-])c2c(C)cc3ccccn23)cc1 (configuration not stated)	–	–	–	–	–	–
C=CCNC(=O)c1c(Cl)nc(C)c([N+](=O)[O-])c1C	–	–	–	–	–	–
SMILES	PP1 counter	Calb FLC	CSC inhib	PP5 inh	Beta apoptosis	Mdm2 MdmX PPI
CCN1C(Nc2ccccc2)=NC[C@@H]1Cc1ccccc1	–	–	–	–	–	–
O=C(Nc1cccc(Cl)c1)c1nc[nH]c1C(=O)NCc1ccccc1	–	·	–	–	–	–
Cc1ccc(-n2c3nc(=O)[nH]c(=O)c-3cc3cc([N+](=O)[O-])ccc32)cc1C	–	–	84	–	–	–
CCCCc1nc(N2CCN(C(=O)c3ccco3)CC2)c(C#N)c2c1CCCC2	–	–	119	–	–	–
COc1cc(S(=O)(=O)N2CCC(O)(c3cccc(C(F)(F)F)c3)CC2)ccc1-n1cnnn1	–	–	–	–	–	–
COc1ccc(C(=O)N2CCN(c3ccc([N+](=O)[O-])c(NCCc4ccc(OC)c(OC)c4)c3)CC2)cc1	–	–	–	–	106	–
COCc1cc(CN2CCN(C)CC2)c(O)c2ncccc12	–	108	–	–	–	–
CCC(C)NC(=O)c1nc2c(nnn2Cc2ccccc2Cl)c(=O)[nH]1 (configuration not stated)	–	–	–	–	–	–
COC(=O)c1cn(CC(=O)NC2CCCCC2)c2ccccc12	–	100	–	–	–	–
CN1CCN(CCCNC(=O)c2ccc(/C=C3\Sc4ccccc4N(Cc4ccc(F)cc4)C3=O)cc2)CC1	·	–	·	·	·	·
CCN(C(=O)COC(=O)/C=C/c1cccc(Br)c1)C1CCS(=O)(=O)C1 (configuration not stated)	–	–	–	–	–	–
COC(=O)c1c[nH]n2c(=O)c(Cl)c(C)nc12	–	–	–	–	–	–
S=C(Nc1ccc2[nH]ccc2c1)NC1CCCCC1	–	–	–	–	–	–
O=C(CCNC(=O)c1ccc(Cl)cc1)NCCCN1CCOCC1	–	·	·	–	–	–
CSc1nnc(C)c(=O)n1COC(=O)/C=C/c1ccccc1	–	–	–	–	–	–
O=C(N[C@@H](Cc1ccccc1)C(=O)OCc1ccccc1)c1nc[nH]c1C(=O)N1CCc2ccccc2C1	–	–	–	–	–	–
Cc1cc2c(NCCc3ccccc3)ncnc2s1	–	–	–	–	108	–
c1ccc2c(C3CCO3)cccc2c1 (configuration not stated)	–	·	–	–	–	–
O=C(CCl)Nc1ccc(S(=O)(=O)NC2=NCCCCC2)cc1	·	·	–	·	–	–
CCOC(=O)C1=C(CN2CCN(C(=O)c3ccco3)CC2)NC(=O)NC1c1ccc(C)cc1 (configuration not stated)	–	–	–	–	–	–
COc1ccc2c(c1)CCc1c(C(=O)N3CC4(C)CC3CC(C)(C)C4)noc1-2 (configuration not stated)	–	–	95	–	–	–
Cc1nn(-c2ccccc2)c2nc(N)c(C#N)c(-c3ccc(C(C)(C)C)cc3)c12	–	–	94	–	–	–
COc1ccc(-n2nnnc2SCC(=O)Nc2ccc3c(c2)OCCO3)cc1OC	–	–	–	–	–	–
O=[N+]([O-])c1ccc(N2CCN(C(=S)NCc3ccc(Cl)cc3)CC2)cc1	–	–	–	–	96	–
O=C(O)c1ccc(C2NCC(c3ccccc3Cl)c3c2[nH]c2ccccc32)cc1 (configuration not stated)	–	–	–	–	–	–
SMILES	PP1 counter	Calb FLC	CSC inhib	PP5 inh	Beta apoptosis	Mdm2 MdmX PPI
CN(C)S(=O)(=O)c1cccc(N=C2NN=C(c3ccccc3)CS2)c1	–	·	–	–	91	·
COC(=O)[C@@H]1CCCN1Cc1nc(Cc2ccccc2F)no1	–	92	–	–	–	–
COCCN(C(=O)COC(=O)c1ccccc1Oc1ccccc1)c1c(N)n(Cc2ccccc2)c(=O)[nH]c1=O	–	–	–	–	–	–
O=c1c2c(nc3n1CCCCC3)-c1ccccc1CC21CCCC1	–	–	93	–	–	–
CC(C)(C)n1nc2c(c1NC(=O)c1cc3ccccc3o1)CS(=O)(=O)C2	–	–	–	–	–	–
COc1ccc2c(c1)CCc1c(C(=O)N3CCOCC3)noc1-2	–	–	–	–	–	–
C=C(C)c1cccc(C(C)(C)NC(=O)Nc2ccc(C(N)=O)cc2)c1	–	83.5	–	–	–	–
O=C(NNC(=O)c1cc2cc(Br)ccc2oc1=O)c1ccc(O)cc1O	–	–	77	–	–	–

Screens deposited in PubChem by several laboratories.
